Glioma ERSR ind – qHTS for Inducers of the Endoplasmic Reticulum Stress Response (ERSR) in Human Glioma: qHTS; U87-MG GRP78 promoter luciferase reporter, 16 h; Potency, µM, for inactives: at the highest dose activation, actives largely listed as activators; actives 0.02% (n = 420,000); AID 602332, 2012; active = well fitted activation curve with a large enough effect; inconclusive = small, poorly fitted or top-dose-only effect; inactive = no such curve, though single readings can be large or run the other way; also: potency is read from the fitted curve at half-maximal effect; series mostly up to about 76 µM; % of control where 0% means no effect; nearly all actives have a fitted effect of over 35% in size
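ERSR induction read as luciferase luminescence (Bright-Glo, 10 min at room temperature) in stably transfected human U87-MG glioma cells exposed to compounds for 16 h, using GRP78 as sensor.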
pAkt inh – HTS Assay for Inhibitors of Akt Phophorylation: Primary Screen. Neuro2A IGF-stimulated pAkt S473 HTRF, 20 min; active compounds read low. activity change, % for hits at 50 µM. actives 0.32% (n = 360,000). AID 651550, 2012; in the data active = activity change below about -80%; inconclusive = mostly about -51% to -80%; also: % is scaled to controls: 0 for no effect and ±100 for the full control effect
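Neuro2A cells in DMEM with 0.5% FBS, overnight at 37 deg C, given compound at single 50 µM final, then IGF (6 nM final) for 20 min at 37 deg C. Lysed; phospho-Akt Ser473 by HTRF after 24 h, 665/615 ratio.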
KCNH2 3.1 inh – qHTS for Inhibitors of KCHN2 3.1: Mutant qHTS | Potassium voltage-gated channel subfamily H member 2, brain isoform KCNH2 3.1 (human) | U2OS KCNH2 3.1, thallium flux FluxOr; active compounds read low | activity change, % (tested at about 1.8 µM) | actives 0.95% (n = 340,000) | AID 720553, 2013;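 active = maximum activity change below -70%; inconclusive = maximum activity change from -70% to -50%; inactive = maximum activity change above -50%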;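 also: thallium influx rate constant from kinetic fluorescence after stimulation buffer; % is scaled to controls: 0 for no effect and ±100 for the full control effect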
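Virally transduced U2OS (3.1 isoform, 4 h infection in dark at RT) → overnight 37 C → FluxOr + Red40 in HBSS/HEPES, 45 min → stimulation buffer, 2 min kinetic read → rate constant vs DMSO controls.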
gsp antagonist – qHTS for Antagonists of gsp, the Etiologic Mutation Responsible for Fibrous Dysplasia/McCune-Albright Syndrome: qHTS. gsp-mutant cells, cAMP HTRF, 30 min. Potency, µM (titrated, usually from 76.9 µM), without a hit: at the highest dose activity change, negative = inhibition, hits mostly inhibitors. actives 0.4% (n = 340,000). AID 624288, 2012; calls by dose curve; cell line not stated here;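 also: intracellular cAMP measured with PDE inhibitor Ro 20-1724 present during compound exposure; potency is read from the fitted curve at half-maximal effect; % is scaled to controls: 0 for no effect and ±100 for the full control effect; nearly all actives have a fitted effect of over 65% in size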
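HTRF cAMP measurement after 30 min RT detection following 30 min, 37C compound treatment alongside […] (added as 300 uM solution) in G418-selected cells seeded at 2000/well and grown 16–24 h.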
hERG WT inh – qHTS for Inhibitors of KCHN2 3.1: Wildtype qHTS | actives 0.37% (n = 340,000) | AID 720551, 2013 | activity change, % at 1.84 µM | U2OS, BacMam KCNH2, thallium flux FluxOr; active compounds read low | Voltage-gated inwardly rectifying potassium channel KCNH2 (Homo sapiens), Q12809;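 active = maximum activity change below -70%; inconclusive = maximum activity change between -70% and -50%; inactive = maximum activity change above -50%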; also: % is scaled to controls: 0 for no effect and ±100 for the full control effect
Target sequence (Q12809 whole entry, looked up): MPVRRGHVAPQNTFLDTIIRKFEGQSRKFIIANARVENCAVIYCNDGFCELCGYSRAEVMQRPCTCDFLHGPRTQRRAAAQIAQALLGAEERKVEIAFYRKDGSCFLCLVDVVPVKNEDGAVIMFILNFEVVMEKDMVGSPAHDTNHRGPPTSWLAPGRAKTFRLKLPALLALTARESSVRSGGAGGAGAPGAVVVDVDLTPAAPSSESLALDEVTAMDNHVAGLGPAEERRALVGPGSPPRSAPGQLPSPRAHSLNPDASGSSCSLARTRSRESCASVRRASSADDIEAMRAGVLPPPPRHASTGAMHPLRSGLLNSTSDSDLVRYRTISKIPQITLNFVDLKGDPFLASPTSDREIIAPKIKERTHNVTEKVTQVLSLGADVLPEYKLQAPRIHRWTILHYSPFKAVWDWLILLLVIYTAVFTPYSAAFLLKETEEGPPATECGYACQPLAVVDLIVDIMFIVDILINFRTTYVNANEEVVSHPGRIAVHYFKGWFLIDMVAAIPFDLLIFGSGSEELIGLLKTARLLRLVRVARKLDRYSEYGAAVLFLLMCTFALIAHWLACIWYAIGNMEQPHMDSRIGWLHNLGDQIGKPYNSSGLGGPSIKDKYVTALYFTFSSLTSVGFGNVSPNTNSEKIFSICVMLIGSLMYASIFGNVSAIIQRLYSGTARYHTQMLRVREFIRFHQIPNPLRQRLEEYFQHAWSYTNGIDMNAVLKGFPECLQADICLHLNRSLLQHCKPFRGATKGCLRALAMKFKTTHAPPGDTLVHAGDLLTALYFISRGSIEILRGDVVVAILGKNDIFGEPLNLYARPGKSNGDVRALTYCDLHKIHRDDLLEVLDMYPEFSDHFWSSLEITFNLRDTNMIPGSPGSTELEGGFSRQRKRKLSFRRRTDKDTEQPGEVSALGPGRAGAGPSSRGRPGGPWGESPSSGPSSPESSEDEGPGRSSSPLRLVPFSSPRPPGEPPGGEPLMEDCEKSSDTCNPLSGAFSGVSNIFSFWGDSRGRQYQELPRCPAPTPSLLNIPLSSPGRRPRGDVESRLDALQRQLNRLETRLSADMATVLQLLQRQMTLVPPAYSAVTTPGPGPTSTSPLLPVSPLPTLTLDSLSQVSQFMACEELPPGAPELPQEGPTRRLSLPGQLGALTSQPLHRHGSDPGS
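U2OS cells were transduced with wild-type KCNH2 virus (2.03 x 10^8 / mL) for 4 h at room temperature, then cultured overnight at 37 C. Thallium flux was read with FluxOr dye. Rate constants were normalized to DMSO controls.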
gsp agonist – qHTS for Agonist of gsp, the Etiologic Mutation Responsible for Fibrous Dysplasia/McCune-Albright Syndrome: qHTS. gsp mutant cells, cAMP HTRF, 30 min. Potency, µM (top dose mostly 76.9 µM), inactives show at the highest dose activation (cAMP increase), actives largely listed as activators. actives 0.13% (n = 340,000). AID 624287, 2012; active = well fitted activation curve with a large enough effect; inconclusive = small, poorly fitted or top-dose-only effect, or another doubt; inactive = no such curve, though single readings can be large or run the other way; cell line not stated here;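 also: phosphodiesterase inhibitor Ro 20-1724 added with compounds to block cAMP breakdown; potency is read from the fitted curve at half-maximal effect; nearly all actives have a fitted effect of over 60% in size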
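Cells stably selected in G418 were plated at 2000/well, grown 16-24 hr, then given compounds in DMSO with the PDE inhibitor […] (300 uM solution added) for 30 min at 37C; cAMP was read by HTRF.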
The depositor's hits bear a star; i = inactive; u = inconclusive; x = no result shown; [ ] = dose if it differs, or a comment. Only some compounds are listed: those with a hit (about 1.6% of all), similar ones and a draw of the others.

SMILES	Glioma ERSR ind	pAkt inh	KCNH2 3.1 inh	gsp antagonist	hERG WT inh	gsp agonist
CN(C)c1ccc(/C=C/c2cccc3cc4ccccc4nc23)cc1	-9%	x	x	x	x	x
CCc1ccc(CN2CCC(n3nccc3NC(=O)C3CCCC3)CC2)cc1	-4%	i	-75*	10%	-30	-45%
COc1ccc(N(C)S(=O)(=O)c2cccc(C(=O)Nc3ccc(-n4cnnn4)cc3)c2)cc1	-8%	i	-14	28µM*	-1	18%
COCc1ccc(CN2CCC(C(=O)Nc3cccc(-c4cccc(Cl)c4)c3)CC2)o1	-12%	i	-81*	-22%	-82*	-30%
CC1CCCN(CCCOc2ccc(Br)cc2Cl)C1 (stereo not given)	0%	i	-105*	-3%	33	-4%[15.4 µM]
COC(=O)c1cn([C@H]2C[C@@H](C(=O)N3CCCCCC3)N(Cc3ccsc3)C2)nn1	6%	x	x	x	x	x
O=[N+]([O-])c1ccc(N2CCN(C(=S)c3cccc([N+](=O)[O-])c3)CC2)cc1	-1%	i	-102*	9%	-42	2%[15.4 µM]
COc1cc(C2NC(=O)NC(O)(C(F)(F)F)C2C(C)=O)cc(OC)c1OC (stereo not given)	-3%	i	-3	u	-186*	15%
CCn1c(-c2ccccc2F)nc2cc(NC(C)=O)cc(C(=O)N3CCCC3c3nccs3)c21 (stereo not given)	-5%	x	x	x	x	x
O=C(c1cccc(F)c1F)N1CCOc2ccc(CN3CCN(Cc4ccccn4)CC3)cc2C1	-2%	x	x	x	x	x
CN(C(=O)CSc1ncnc2ccccc12)C1CCS(=O)(=O)C1 (stereo not given)	-3%	i	11	8%	-7	13µM*
COC(=O)c1c(OCc2cccnc2)cc(=O)n2c1CCN(C(=O)c1c3c(nn1C)CCCC3)CC2	2%	x	x	x	x	x
CCN(Cc1ccncc1)Cc1ccc2c(c1)CN(C(=O)c1ccccc1-n1cccn1)CCO2	-1%	x	x	x	x	x
CCOc1cccc(C2C(C(=O)c3ccc(C)o3)=C(O)C(=O)N2CCCn2ccnc2)c1 (stereo not given)	-5%	i	17	21%	-2	43%[15.4 µM]
COc1ccc(F)c(CN2CCOc3ccc(CN4CCC(O)(c5cccnc5)CC4)cc3C2)c1	-5%	x	x	x	x	x
CCOC(=O)N1CCN(C(=O)CSCC(=O)Nc2nc(-c3cccs3)cs2)CC1	-2%	i	-11	u	19	-13%
COc1ccccc1S(=O)(=O)Cc1ccc(C(=O)N2CCN(c3ccccc3)CC2)o1	-3%	-124%*	-5	u	2	0%
NC(=O)C1CCN(CC(O)COc2ccc(-c3ccccc3)cc2)CC1 (stereo not given)	1%	i	-86*	15%	15	-16%
Cc1cc[n+](CCC2CCCCC2)c2ccccc12	-4%	x	x	x	x	x
COc1cc(CN(C)CCc2ccccc2)ccc1OCc1ccccc1	0%	i	-95*	9%	73	2%
O=C(C1=C(O)C(=O)N(CCc2ccccc2)C1c1cccnc1)c1ccco1 (stereo not given)	-2%	i	1	2%	-3	u
COc1cccc(C(=O)N(Cc2cc3cc4c(cc3nc2N(C)C)OCO4)CC2CCCO2)c1 (stereo not given)	-3%	x	x	x	x	x
Cc1ccc(-c2nc3ccc(C(=O)O)cc3nc2-c2ccc(C)cc2)cc1	-1%	-123%*	-10	u	3	19%
COc1ccc(C(=S)N2CCN(c3ccccc3Cl)CC2)cc1OC	-5%	i	5	-14%	-12	-57%
CCOC(=O)c1cn(-c2ccccc2)nc1-c1cccnc1	-1%	i	12	-10%	-4	15%
SMILES	Glioma ERSR ind	pAkt inh	KCNH2 3.1 inh	gsp antagonist	hERG WT inh	gsp agonist
CC(=O)Nc1cc(C(=O)N2CCCC2)ccc1S(=O)(=O)c1ccc(C)cc1	0%	i	-1	-1%	-3	-34%
Cc1cc(C)nc(NC(=NCCc2c[nH]c3ccc(Cl)cc23)NC(=O)c2ccccc2C)n1	1%	x	x	x	x	x
COc1cc(=O)n2c(c1C(=O)N(C)Cc1nonc1C)CCN(C(=O)c1cccc(C)c1C)CC2	0%	x	x	x	x	x
CC(OC(=O)CCN=C1NS(=O)(=O)c2ccccc21)C(=O)Nc1ccc(N(C)C)cc1 (stereo not given)	2%	i	8	7.1µM*	1	-27%
Nc1c(C(=O)N2CCOCC2)sc2nc(N3CCOCC3)c3c(c12)CCCC3	6%	i	8	4%	-1	11µM*
CSc1ccc(/C=N/N2CCN(Cc3ccc(Cl)cc3)CC2)cc1	1%	i	1	5%	-19	19%
COC(=O)C[C@@H]1C[C@H]2c3cc(NC(=O)C4CCC4)ccc3O[C@H]2[C@@H](CO)O1	-5%	i	-11	x	-2	u
C=C1C=C(C(F)F)n2ncc(C(=O)N3CCN(c4ccccc4)CC3)c2N1	-2%	x	x	x	x	x
C[C@H](NC(=O)OC(C)(C)C)C(=O)c1ccco1	0%	x	x	x	x	x
COc1cccc(-c2nc(SCC(=O)Nc3ccc4c(c3)OCCO4)c(-c3ccc(C)cc3)[nH]2)c1	-4%	x	x	x	x	x
CCO/C=C/C(O)(CNC(=O)c1ccc(C(C)(C)C)cc1)C(F)(F)F (stereo not given)	-3%	i	-72*	6%	6	-2%
N=c1c(C(=O)NCc2ccco2)cc2c(=O)n3ccccc3nc2n1Cc1ccc(Cl)cc1	-3%	i	-80*	8%	-44	u
O=C(/C=C/c1ccccc1)N1CCN(C(=O)c2ccco2)CC1	2%	i	-96*	14%	1	-43%
O=C(NCC1Cc2cccc(-c3ncccn3)c2O1)c1cccc(-c2ccccc2F)c1 (stereo not given)	-5%	x	x	x	x	x
COc1ccc(OCc2nnc(SCC(=O)N3CCCc4ccccc43)n2-c2ccc(C)cc2)cc1	3%	i	-83*	-11%	7	-22%
Nc1c(C(=O)NCc2ccccc2)sc2nc(N3CCOCC3)c3c(c12)CCCC3	-6%	i	-72*	14%	4	u
CC(C)C(=O)c1ccc(O)c(O)c1	-3%	i	-85*	3%	2	1%
CCCCN(C)CC(O)Cn1cc(/C=C/C(=O)c2cccs2)c2ccccc21 (stereo not given)	-2%	i	-14	12%	0	-27%
COc1ccc(-n2c(=S)[nH]c3cc(C(=O)Nc4ccccc4OC)ccc3c2=O)c(OC)c1	-2%	i	3	28µM*	-7	4%[15.4 µM]
CC(C)(C)n1ncc2c(=O)n(Cc3ccccc3F)cnc21	-3%	x	x	x	x	x
CCCCC(NC(=O)Cc1c(C)c2cc3c4c(oc3cc2oc1=O)CCCC4)C(=O)O (stereo not given)	0%	i	-3	-3%	-151*	-1%[15.4 µM]
Cc1cccc(NC(=O)CN(C)S(=O)(=O)c2ccc(Br)cc2)n1	-2%	i	-8	7%	-9	1%

High-throughput results as filed in PubChem BioAssay.
